ChEMBL document CHEMBL4513216, “Probing the Open Global Health Chemical Diversity Library for Multistage-Active Starting Points for Next-Generation Antimalarials” (ACS Infect Dis, 2020)
Out of some 69,000 compounds screened, about 8,600 (12%) showed an effect of 50% or more. Many of the other results were omitted from the sample, so strong results are more common in it than they were.

system: Plasmodium berghei; assay: Screen against P. berghei liver stage (PbLuc), transformed with Luciferase, at 10uM; type: functional, HepG2; settings: tested at 10 uM

| Structure (SMILES) | INHIBITION |
| --- | --- |
| Cc1cc(CN2C[C@@H](C)[C@@]3(CCN(CC(=O)N(C)C)C3=O)C2)oc1C | 51.2% |
| CCc1nc(CN2CCCC(Cn3nc(C)nc3C)C2)no1 (configuration not stated) | 33.3% |
| CCOc1ccc(Cl)c(C(=O)NCc2ccc(C(=O)NC)cc2)n1 | 14.7% |
| CCN(Cc1cnn(C)c1)C[C@H]1CC[C@@H](Cc2ccc(CO)cc2)O1 | -5.78% |
| Cc1nn(C)c2c(NC3CCCC3)nc(C3CC3)nc12 | 54.2% |
| COc1ccc(C)cc1CN1CCCC1Cn1nc(C)nc1C (configuration not stated) | 25.3% |
| COCCN1C(=O)C2(CCC(C(=O)Nc3ccc(F)cc3)CC2)N=C1C (configuration not stated) | 20.1% |
| Cc1nc(NCc2scnc2-c2ccccc2)cc(C2CCNCC2)n1 | 24.3% |
| Cc1nccn1CCN(C)C(=O)C1CCCN(C2CCOCC2)C1 (configuration not stated) | 34.1% |
| Cc1nn(C)c2c(NCc3ccccn3)ncnc12 | 42.1% |
| O=C(Nc1ccnc(OC2CCOC2)c1)c1ccc(F)cc1Cl (configuration not stated) | 17.6% |
| CC(C)(C)n1nnnc1CN(Cc1ccccc1)Cc1ccccc1Cl | 91.6% |
| CN(C)C(=O)N1CCC(c2nc3ccc(N4CCCC4)cn3n2)CC1 | 47.9% |
| CN(C)CCN(Cc1ccccn1)Cc1ccnn1C1CCCCO1 (configuration not stated) | 18.3% |
| O=C(NCc1nn(-c2ccccc2)c2c1CCC2)NC1CCOCC1 | -6.11% |
| Cc1nnc(C2Cc3ccccc3CN2Cc2nc(C(C)C)no2)o1 (configuration not stated) | -10.1% |
| CC(C)NC(=O)NCC1(COc2cnccn2)C[C@@H](O)[C@@H](O)C1 (some centres not stated) | 45.2% |
| Cc1ccc(CN2CCCC23CCN(S(=O)(=O)c2ccccc2)C3)o1 (configuration not stated) | 34.7% |
| CCC(CO)N(C/C(C)=C/c1ccco1)Cc1ccsc1 (configuration not stated) | 42.3% |
| O=C1CC(c2ccccc2)c2cnn(C3CCCC3)c2N1 (configuration not stated) | 68% |
| COc1cc(C2c3c(n[nH]c3C)N=C3COC(=O)C32)cc2c1OCO2 (configuration not stated) | 58.1% |
| Cc1nc2cc(F)cc(C(=O)N3CCN(CCO)CC3)c2nc1C | -24% |
| CNc1cc(C(=O)N2CCC3(CC2)Nc2ccccc2NC3=O)ccn1 | 57.6% |

| Structure (SMILES) | INHIBITION |
| --- | --- |
| CCN(CC)Cc1ccc(C(=O)N2CCCC2Cn2cc(C)cn2)o1 (configuration not stated) | -4.3% |
| Cc1ccc(N2CCO[C@H]3CN(Cc4cccs4)C[C@H]32)nn1 | 88.2% |
| CC(=O)N1CCN(Cc2ccc(OCc3nccn3C)cc2)CC1 | 1.78% |
| Cc1ccc(=O)n(Cc2csc(N(C)C3CC3)n2)n1 | -40.6% |
| COCCCS(=O)(=O)N(Cc1cccc(C)c1)Cc1ccccn1 | 4.13% |
| O=C(NCC(F)(F)F)NC1CCCc2c1cnn2CCO (configuration not stated) | 37.1% |
| O=C(c1ccco1)N1CC[C@H]2[C@H]1CCN2CC1CCOCC1 | 25% |
| Cc1ncc(C(=O)N2CCCC(n3nc(C)nc3C)C2)c(C(C)C)n1 (configuration not stated) | -3.15% |
| CNC(=O)CCc1cc(C)nc(C2CCCCN2)n1 (configuration not stated) | 26.3% |
| Cc1ccc(O)c(CN2CCCCC2CCN2CCOCC2)c1 (configuration not stated) | 30.3% |
| O=C(c1ccoc1)N1CC[C@@H]2O[C@H](COCc3ccccn3)CC[C@@H]21 | 34.1% |
| Cc1nocc1C(=O)N1CCCC2(CCN(c3cnn(C)c3)C2=O)C1 (configuration not stated) | 38.5% |
| CS(=O)(=O)Cc1ccc(Cl)c(NCc2noc(C3CC3)n2)c1 | 57.8% |
| CNC(=O)c1cc(C2CCCNC2)n[nH]1 (configuration not stated) | 5.34% |
| N#Cc1ccsc1NC(=O)CCN1CCn2c(nnc2C2CC2)C1 | -25.9% |
| Cc1noc(CCCC(=O)N2CCCCC2CNS(C)(=O)=O)n1 (configuration not stated) | 49.7% |
| COCCNC(=O)N1CC(Cc2ccccc2F)C1 | -20.6% |
| CCn1nc(C)c2ncnc(N3CCCC(C)C3)c21 (configuration not stated) | 26.9% |
| Cn1ncc(N2CCOC(CCNC(=O)N3CCCCC3)C2)cc1=O (configuration not stated) | 47.4% |
| C[C@@]1(O)CCN(C2CCOCC2)C[C@H]1n1ccc(=O)[nH]c1=O | 10.95% |
| CC(=O)c1cccc(NC(=O)CCn2nc(-c3cccs3)oc2=O)c1 | 29.2% |
| COCCN(C)Cc1nc(-c2cccc(F)c2F)oc1C | 51.9% |
| CN(C)c1ccc(CNC(=O)NCCc2ccccn2)cn1 | -22.9% |

| Structure (SMILES) | INHIBITION |
| --- | --- |
| Cc1cc(N)nc(C2(C)CCCN2C(=O)c2cnccn2)n1 (configuration not stated) | 17.1% |
| COCCO[C@H]1CCN(C(=O)c2cc(C)on2)[C@H]1Cc1ccccc1 | 28.2% |
| CCOc1cncc(N2CCCC2c2nnc3n2CCCCC3)n1 (configuration not stated) | 24.2% |
| CCC(C)(CC(=O)OC)NCc1cc(C)on1 (configuration not stated) | 56.6% |
| CC(=O)OC1CN(c2nc3c(C)cccc3s2)C1 | -45.6% |
| Cc1ccc(-c2cc(C(=O)NCCCc3csc(N)n3)[nH]n2)o1 | 64.6% |
| COC1[C@@H]2CC[C@H]1CN(c1nc(C)nc3ccsc13)C2 (some centres not stated) | 43% |
| Cc1cccc(C)c1NC(=O)CNC(C)Cc1ccsc1 (configuration not stated) | 34.6% |
| FC1(F)CCN(Cc2ccncc2)CC12CCN(c1cnccn1)C2 (configuration not stated) | -13.2% |
| CSCCC(O)C(=O)N(C)Cc1cnn(-c2ccc(F)cc2)c1 (configuration not stated) | 24.2% |
| Cc1ccc2nc(C(=O)N3C[C@@H](C(=O)O)[C@H](c4cccnc4)C3)cn2c1 | -10.1% |
| CCNC(=O)[C@@H]1C[C@@H](NC(=O)Cc2ccccn2)CN1CCCSC | 41.8% |
| COCc1nc(C2CC2)nn1-c1ccccc1Cl | 37.2% |
| Cc1c(CN(C)C(=O)c2ccnn2C)cnn1C | 31.7% |
| CCCNC(=O)COc1cc(C)c2c(C)nn(-c3ccc(C)cc3)c2n1 | 15.4% |
| Cc1cc(C)c(CNC(=O)NCC(O)c2ccccc2)c(=O)[nH]1 (configuration not stated) | 15.5% |
| COc1ccc(CC2(CO)CCN(c3cc(N)ncn3)CC2)cc1 | 26.8% |
| O=C(Cc1ccccn1)N1CCN(C(=O)CC2CCCCC2)CC1 | 13.6% |
| c1csc(CN2CCc3nnc(COc4cncnc4)n3CC2)c1 | 20.5% |
| CCn1cnnc1C1CCN(C(=O)CCCOc2ccccc2)CC1 | 60.9% |
| Cc1ccc(C2CN(C(=O)NCc3nnc4ccccn34)CCO2)o1 (configuration not stated) | 61.3% |
